Measured values from PubChem BioAssay (EPA / NIEHS).
Activity calls are given as the source filed them. Rule for the calls: active = hit-call score of the fitted dose curve at least 0.9, where 1 is the maximum; inactive = score below 0.9.

Key:
[1] = read-out: Human Leukocyte Antigen - DR isotype (HLADR), HLA-DRA (gene 3122); experiment: BSK_BE3C_HLADR: BioMAP Diversity Plus: BE3C Assay for Human Leukocyte Antigen - DR isotype (HLADR) Biomarker Activity (AID 2283032); conditions: primary human bronchial epithelial cells; actives raise or lower the signal
In short: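 Primary human bronchial epithelial cells (BE3C); 24 h chemical exposure; HLA-DR by ELISA; bidirectional curve fit vs DMSO baseline.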

[2] = read-out: Vascular cell adhesion molecule 1 (VCAM1), VCAM1 (gene 7412); experiment: BSK_4H_VCAM1: BioMAP Diversity Plus: 4H Assay for Vascular cell adhesion molecule 1 (VCAM1) Biomarker Activity (AID 2283033); conditions: primary human endothelial cells (HUVEC); actives raise or lower the signal
In short: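 HUVEC, 24 h post-dose; VCAM-1 by ELISA. Bidirectional curve fit vs DMSO baseline. Parallel SRB total-protein stain (0.1% SRB after 10% TCA fixation, 560 nm) for cytotoxicity.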

[3] = read-out: Interferon-gamma inducible Protein 10 (IP10), CXCL10 (gene 3627); experiment: BSK_BE3C_IP10: BioMAP Diversity Plus: BE3C Assay for Interferon-gamma inducible Protein 10 (IP10) Biomarker Activity (AID 2283034); conditions: primary human bronchial epithelial cells; actives raise or lower the signal
In short: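 ELISA readout of IP-10 in BE3C system: primary human bronchial epithelial cells, 24 h post-dosing; bidirectional curve fit vs DMSO baseline.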

[4] = read-out: Monokine induced gamma interferon (MIG), CXCL9 (gene 4283); experiment: BSK_BE3C_MIG: BioMAP Diversity Plus: BE3C Assay for Monokine induced gamma interferon (MIG) Biomarker Activity (AID 2283035); conditions: primary human bronchial epithelial cells; actives raise or lower the signal
In short: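 Dose cells (human primary bronchial epithelial), incubate 24 h, quantify MIG by ELISA, then fit concentration–response in both directions relative to DMSO control.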

[5] = read-out: Transforming growth factor beta 1 (TGFb1), TGFB1 (gene 7040); experiment: BSK_BE3C_TGFb1: BioMAP Diversity Plus: BE3C Assay for Transforming growth factor beta 1 (TGFb1) Biomarker Activity (AID 2283036); conditions: primary human bronchial epithelial cells; actives raise or lower the signal
In short: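 Read-out: ELISA for TGF-b1 in primary human bronchial epithelial cultures, 24 h post-dose. Bidirectional curve fitting vs DMSO control; gain or loss of signal both scored.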

[6] = read-out: Plasminogen activator inhibitor-1 (PAI1), SERPINE1 (gene 5054); experiment: BSK_BE3C_PAI1: BioMAP Diversity Plus: BE3C Assay for Plasminogen activator inhibitor-1 (PAI1) Biomarker Activity (AID 2283037); conditions: primary human bronchial epithelial cells; actives raise or lower the signal
In short: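 ELISA read-out of PAI-1 from human bronchial epithelial primary cells, 24 h post-dosing; bidirectional curve fit vs DMSO baseline, gain or loss of signal scored.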

[7] = read-out: Urokinase-type plasminogen activator receptor (uPAR), PLAUR (gene 5329); experiment: BSK_BE3C_uPAR: BioMAP Diversity Plus: BE3C Assay for Urokinase-type plasminogen activator receptor (uPAR) Biomarker Activity (AID 2283039); conditions: primary human bronchial epithelial cells; actives raise or lower the signal
In short: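 ELISA readout of uPAR on human lung primary bronchial epithelial cells, 24 h post-dosing. Bidirectional curve fit relative to DMSO vehicle baseline; gain or loss of signal both scored.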

[8] = read-out: Interleukin-6 (IL6), IL6 (gene 3569); experiment: BSK_CASM3C_IL6: BioMAP Diversity Plus: CASM3C Assay for Interleukin-6 (IL6) Biomarker Activity for (AID 2283040); conditions: primary human coronary artery smooth muscle cells; actives raise or lower the signal
[9] = read-out: Tissue plasminogen activator (tPA), PLAT (gene 5327); experiment: BSK_BE3C_tPA: BioMAP Diversity Plus: BE3C Assay for Tissue plasminogen activator (tPA) Biomarker Activity (AID 2283041); conditions: primary human bronchial epithelial cells; actives raise or lower the signal
In short: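 ELISA read-out of tPA on human primary bronchial epithelial cells, 24 h post-dosing; bidirectional fit vs DMSO negative control/baseline.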

[10] = read-out: Interleukin-8 (IL8), CXCL8 (gene 3576); experiment: BSK_CASM3C_IL8: BioMAP Diversity Plus: CASM3C Assay for Interleukin-8 (IL8) Biomarker Activity (AID 2283042); conditions: primary human coronary artery smooth muscle cells; actives raise or lower the signal;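 note: IL-8 protein level quantified by ELISA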
[11] = read-out: Human Leukocyte Antigen - DR isotype (HLADR), HLA-DRA (gene 3122); experiment: BSK_CASM3C_HLADR: BioMAP Diversity Plus: CASM3C Assay for Human Leukocyte Antigen - DR isotype (HLADR) Biomarker Activity (AID 2283043); conditions: primary human coronary artery smooth muscle cells; actives raise or lower the signal;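 note: cell-surface HLA-DR protein level quantified by ELISA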
[12] = read-out: Macrophage colony-stimulating factor (MCSF), CSF1 (gene 1435); experiment: BSK_CASM3C_MCSF: BioMAP Diversity Plus: CASM3C Assay for Macrophage colony-stimulating factor (MCSF) Biomarker Activity (AID 2283044); conditions: primary human coronary artery smooth muscle cells; actives raise or lower the signal;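 note: M-CSF protein amount quantified by ELISA after 24 h exposure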
[13] = read-out: Low-density lipoprotein receptor (LDLR), LDLR (gene 3949); experiment: BSK_CASM3C_LDLR: BioMAP Diversity Plus: CASM3C Assay for Low-density lipoprotein receptor (LDLR) Biomarker Activity (AID 2283045); conditions: primary human coronary artery smooth muscle cells; actives raise or lower the signal;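 note: LDLR protein level on the cell surface quantified by ELISA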
[14] = read-out: Monocyte Chemoattractant Protein-1 (MCP1), CCL2 (gene 6347); experiment: BSK_CASM3C_MCP1: BioMAP Diversity Plus: CASM3C Assay for Monocyte Chemoattractant Protein-1 (MCP1) Biomarker Activity (AID 2283046); conditions: primary human coronary artery smooth muscle cells; actives raise or lower the signal;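 note: MCP-1 level quantified by ELISA 24 h after dosing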
[15] = BSK_CASM3C_Proliferation: Cell Proliferation Assessment in the BioMAP Diversity Plus: CASM3C Assay (AID 2283047); conditions: primary human coronary artery smooth muscle cells;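 note: sulforhodamine B total protein stain as relative cell number at 560 nm; sub-confluent cells exposed 48 h before staining; fitted both ways against DMSO so gain or loss of cell number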
[16] = read-out: Monokine induced gamma interferon (MIG), CXCL9 (gene 4283); experiment: BSK_CASM3C_MIG: BioMAP Diversity Plus: CASM3C Assay for Monokine induced gamma interferon (MIG) Biomarker Activity (AID 2283048); conditions: primary human coronary artery smooth muscle cells; actives raise or lower the signal;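 note: MIG protein level measured by ELISA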
[17] = read-out: serum amyloid A (SAA), SAA1 (gene 6288); experiment: BSK_CASM3C_SAA: BioMAP Diversity Plus: CASM3C Assay for serum amyloid A (SAA) Biomarker Activity (AID 2283049); conditions: primary human coronary artery smooth muscle cells; actives raise or lower the signal;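 note: SAA protein level quantified by ELISA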
[18] = BSK_CASM3C_SRB: Viability Assessment in the BioMAP Diversity Plus: CASM3C Assay (AID 2283050); conditions: primary human coronary artery smooth muscle cells;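 note: total protein by SRB staining as cytotoxicity measure in parallel cultures; cells exposed to compound for 24 h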
[19] = read-out: Thrombomodulin, THBD (gene 7056); experiment: BSK_CASM3C_Thrombomodulin: BioMAP Diversity Plus: CASM3C Assay for Thrombomodulin Biomarker Activity (AID 2283051); conditions: primary human coronary artery smooth muscle cells; actives raise or lower the signal;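 note: thrombomodulin protein level measured by ELISA 24 h after dosing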
[20] = read-out: urokinase plasminogen activator (uPA), PLAU (gene 5328); experiment: BSK_BE3C_uPA: BioMAP Diversity Plus: BE3C Assay for urokinase plasminogen activator (uPA) Biomarker Activity (AID 2283038); conditions: primary human bronchial epithelial cells; actives raise or lower the signal;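 note: uPA protein level quantified by ELISA in cell cultures; uPA read one day after compound addition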
In short: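 Primary human bronchial epithelial cells, uPA measured by ELISA 24 h after dosing. Bidirectional change relative to DMSO; cytotoxicity checked in parallel cultures by sulforhodamine B total-protein staining.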

Measured: AC50

CC(C)N(C(=O)CCl)c1ccccc1
active: [1] 20 µM | [2] 20 µM | [3] 33.5 µM | [8] 32.9 µM | [10] 27.1 µM | [11] 6.14 µM | [12] 13.3 µM | [13] 5.57 µM | [14] 6.89 µM | [15] 6.4 µM | [16] 12.4 µM | [17] 4.5 µM | [18] 6.28 µM | [19] 2.75 µM
inactive: [4] | [5] | [6] | [7] | [9]

Oc1ccc(Cc2ccc(O)cc2)cc1
inactive: [1] | [2] | [4] | [5] | [6] | [7] | [8] | [9] | [10] | [11] | [12] | [13] | [14] | [15] | [16] | [17] | [18] | [19]

O=C(O)COc1cc(Cl)c(Cl)cc1Cl
inactive: [1] | [2] | [4] | [5] | [6] | [7] | [8] | [9] | [10] | [11] | [12] | [13] | [14] | [15] | [16] | [17] | [18] | [19]

O=C(CCl)NCO
inactive: [1] | [2] | [4] | [5] | [6] | [7] | [8] | [9] | [10] | [11] | [12] | [13] | [14] | [15] | [16] | [17] | [18] | [19]

O=c1oc2ccccc2c(O)c1C(CC(O)c1ccc(-c2ccc(Br)cc2)cc1)c1ccccc1 (stereo not given)
inactive: [16] | [19]
active: [1] 5.4 µM | [2] 13.9 µM | [4] 10.5 µM | [5] 0.144 µM | [6] 0.915 µM | [7] 5.34 µM | [8] 25 µM | [9] 0.837 µM | [10] 0.0413 µM | [11] 4.99 µM | [12] 16.3 µM | [13] 19.1 µM | [14] 7.44 µM | [15] 19.1 µM | [17] 0.0998 µM | [18] 13.9 µM

Cc1ccc2nc3sc(=O)sc3nc2c1
inactive: [3] | [4] | [5] | [6] | [20] | [7] | [8] | [9] | [10] | [11] | [12] | [13] | [14] | [15] | [16] | [17] | [18] | [19]
active: [1] 5 µM | [2] 7.39 µM

Cc1ccccc1OP(=O)(Oc1ccccc1)Oc1ccccc1
active: [1] 11.5 µM | [2] 26.1 µM | [18] 8.32 µM
inactive: [4] | [5] | [6] | [20] | [7] | [8] | [9] | [10] | [11] | [12] | [13] | [14] | [15] | [16] | [17] | [19]
